The whole screen tested about 3,200 compounds, of which about 75 (2%) showed an effect of 50% or more. The sample holds strong results, similar compounds and a random draw of the others, so the mix is not that of the screen.

The test concerns T1, S. aureus MSSA476.
T1 construct: MSSA476
Further details: species or system S. aureus MSSA476 (TSB) or V. cholerae SAD30 (LB); 384-well bacterial growth screen at 25 uM, OD600 relative to DMSO control. The following applies: relative growth, OD600, TSB; 25 µM; inhibitor.
Turning to `COCC(C)NC(=O)C(C#N)=Cc1cccc(F)c1F` (centres unmarked) [9-F09, 2-cyano-3-(2,3-difluorophenyl)-N-(1-methoxypropan-2-yl)prop-2-enamide], the “% of control remaining” value amounted to 101.873%. Take `O=C(CCl)NC(Cc1ccccc1)c1ccccc1F` (centres unmarked) [7-N10, 2-chloro-N-[1-(2-fluorophenyl)-2-phenylethyl]acetamide]: the “% of control remaining” value was determined as 83.5165%. `N#Cc1ccc(C(=O)CCl)cc1` [10-F10, 4-(2-chloroacetyl)benzonitrile]: the “% of control remaining” value is reported as 52.5%.

On to `Cn1cc(C(=O)CCl)nn1` [10-M19, 2-chloro-1-(1-methyl-1H-1,2,3-triazol-4-yl)ethan-1-one], for which the “% of control remaining” value stood at 87.5%. Take `COc1ccc(C(=O)CCl)c(OC)c1` [10-G18, 2-chloro-1-(2,4-dimethoxyphenyl)ethan-1-one]: the “% of control remaining” value was determined as 124.375%. With `C=CC(=O)N1CCC(c2ncc(C(=O)O)o2)CC1` [2-G19, 2-[1-(prop-2-enoyl)piperidin-4-yl]-1,3-oxazole-5-carboxylic acid], the “% of control remaining” value was determined as 116.275%. Turning to `Cc1cc(C(=O)CCl)c(C)n1CCc1cccs1` [10-F16, 2-chloro-1-{2,5-dimethyl-1-[2-(thiophen-2-yl)ethyl]-1H-pyrrol-3-yl}ethan-1-one], the “% of control remaining” value was 20.3125%. In the case of `CC(C)Oc1ccccc1C=C(C#N)C(=O)Nc1ccc(Cl)cc1` [9-L20, N-(4-chlorophenyl)-2-cyano-3-[2-(propan-2-yloxy)phenyl]prop-2-enamide] it was 108.464%; in that of `CC(=O)N1c2ccc(C(=O)CCl)cc2CC1C` (centres unmarked) [10-I20, 1-(1-acetyl-2-methyl-2,3-dihydro-1H-indol-5-yl)-2-chloroethan-1-one], 66.25%. Turning to `CC(Cl)C(=O)N(C)C1CCN(c2ccccn2)CC1` (centres unmarked) [6-J20, 2-chloro-N-methyl-N-[1-(pyridin-2-yl)piperidin-4-yl]propanamide], the “% of control remaining” value came to 95.6098%.

Take `Cc1nn(C)c(C)c1NC(=O)C(C)Cl` (centres unmarked) [6-C07, 2-chloro-N-(1,3,5-trimethyl-1H-pyrazol-4-yl)propanamide]: the “% of control remaining” value stood at 84.6829%. For `O=C(CCl)N1N=C(c2cccs2)CC1c1ccc(F)cc1` (centres unmarked) [4-O20, 2-chloro-1-[5-(4-fluorophenyl)-3-(thiophen-2-yl)-4,5-dihydro-1H-pyrazol-1-yl]ethan-1-one] the value was 137.589%; for `O=C1C=CC(=O)N1c1ccc2ccccc2c1` [10-D07, 1-(naphthalen-2-yl)-2,5-dihydro-1H-pyrrole-2,5-dione], 3.125%; for `CC(Cl)C(=O)N1CCCC(NS(=O)(=O)c2cccc(F)c2)C1` (centres unmarked) [7-C13, N-[1-(2-chloropropanoyl)piperidin-3-yl]-3-fluorobenzene-1-sulfonamide], 102.355%. As for `CC1Cc2cc(C(=O)CCl)ccc2N1S(C)(=O)=O` (centres unmarked) [10-A04, 2-chloro-1-(1-methanesulfonyl-2-methyl-2,3-dihydro-1H-indol-5-yl)ethan-1-one], the “% of control remaining” value worked out at 1.875%. In the case of `COc1ccc(C2=NN(C(=O)CCl)C(c3ccc(F)cc3)C2)cc1` (centres unmarked) [4-M20, 2-chloro-1-[5-(4-fluorophenyl)-3-(4-methoxyphenyl)-4,5-dihydro-1H-pyrazol-1-yl]ethan-1-one] it was 115.102%. For `O=C(CCl)NCC1CCCN(C(=O)C(F)(F)F)C1` (centres unmarked) [7-N18, 2-chloro-N-{[1-(2,2,2-trifluoroacetyl)piperidin-3-yl]methyl}acetamide] the value was 107.378%; for `CCOc1ccc(-n2c(C)cc(C(=O)CCl)c2C)cc1` [10-K08, 2-chloro-1-[1-(4-ethoxyphenyl)-2,5-dimethyl-1H-pyrrol-3-yl]ethan-1-one], 38.75%. Take `N#Cc1cc([N+](=O)[O-])ccc1NC(=O)CCl` [4-O09, 2-chloro-N-(2-cyano-4-nitrophenyl)acetamide]: the “% of control remaining” value came out at 100.619%. For `O=C(CCl)c1c(-c2ccccc2)[nH]c2ccccc12` [10-E05, 2-chloro-1-(2-phenyl-1H-indol-3-yl)ethan-1-one] the value was 159.063%; for `CC(Cl)C(=O)NCCc1nnc2n1CCCCC2` (centres unmarked) [7-D09, 2-chloro-N-(2-{5H,6H,7H,8H,9H-[1,2,4]triazolo[4,3-a]azepin-3-yl}ethyl)propanamide], 92.3077%. For `CC(Cl)C(=O)Nc1sc(-c2ccccc2)cc1C(N)=O` (centres unmarked) [4-H13, 2-(2-chloropropanamido)-5-phenylthiophene-3-carboxamide] the value was 58.3135%; for `C=CC(=O)N1CCc2c(nnn2CCOC)C1` [1-N05, 1-[1-(2-methoxyethyl)-1H,4H,5H,6H,7H-[1,2,3]triazolo[4,5-c]pyridin-5-yl]prop-2-en-1-one], 84.7473%. Take `O=C(CCl)c1c[nH]c2ccc(F)cc12` [10-O11, 2-chloro-1-(5-fluoro-1H-indol-3-yl)ethan-1-one]: the “% of control remaining” value worked out at 120.625%. For `O=C(CCl)c1ccccn1` [10-J03, 2-chloro-1-(pyridin-2-yl)ethan-1-one] the value was 51.875%; for `C=CC(=O)NC(C)c1cnc(C(F)(F)F)s1` (centres unmarked) [2-A05, N-{1-[2-(trifluoromethyl)-1,3-thiazol-5-yl]ethyl}prop-2-enamide], 119.06%. For `O=C(CCl)NC1CCS(=O)(=O)c2ccc(F)cc21` (stereo not drawn) [7-H06, 2-chloro-N-(6-fluoro-1,1-dioxo-3,4-dihydro-2H-1lambda6-benzothiopyran-4-yl)acetamide] the value was 94.1915%.

Regarding `O=C(CCl)c1ccc(NC(=O)c2ccccc2)cc1` [10-B06, N-[4-(2-chloroacetyl)phenyl]benzamide], the “% of control remaining” value is reported as 0%. For `O=C1C=CC(=O)N1c1cccc(O)c1` [10-O07, 1-(3-hydroxyphenyl)-2,5-dihydro-1H-pyrrole-2,5-dione] the value was 125.313%; for `Cc1cc(C(=O)CCl)c(C)n1-c1ccc(S(N)(=O)=O)cc1` [10-N14, 4-[3-(2-chloroacetyl)-2,5-dimethyl-1H-pyrrol-1-yl]benzene-1-sulfonamide], 121.875%; for `COc1ccc(-c2csc(NC(=O)CCl)n2)c(O)c1` [4-A11, 2-chloro-N-[4-(2-hydroxy-4-methoxyphenyl)-1,3-thiazol-2-yl]acetamide], 1.1434%. For `Cc1cccc(N(Cc2ccccc2)C(=O)CCl)c1` [6-O07, N-benzyl-2-chloro-N-(3-methylphenyl)acetamide] the value was 98%.

On to `COCC(NC(=O)C(C)Cl)c1ccccn1` (centres unmarked) [6-B13, 2-chloro-N-[2-methoxy-1-(pyridin-2-yl)ethyl]propanamide], for which the “% of control remaining” value came out at 95.6098%.

With `CC(=O)N1CCc2cc(C(=O)C(C)Cl)ccc21` (centres unmarked) [10-L22, 1-(1-acetyl-2,3-dihydro-1H-indol-5-yl)-2-chloropropan-1-one], the “% of control remaining” value was 124.375%.

Consider `CC1CCN(C(=O)CCl)c2cc(Cl)ccc2S1` (centres unmarked) [4-G16, 2-chloro-1-(7-chloro-2-methyl-2,3,4,5-tetrahydro-1,5-benzothiazepin-5-yl)ethan-1-one], for which the “% of control remaining” value came to 93.3778%.

As for `O=C(CCl)N1N=C(c2cccs2)CC1c1ccccc1O` (centres unmarked) [4-K20, 2-chloro-1-[5-(2-hydroxyphenyl)-3-(thiophen-2-yl)-4,5-dihydro-1H-pyrazol-1-yl]ethan-1-one], the “% of control remaining” value was 3.049%. In the case of `Cc1cc(C(=O)CCl)c(C)n1CCc1ccc(Cl)cc1` [10-N16, 2-chloro-1-{1-[2-(4-chlorophenyl)ethyl]-2,5-dimethyl-1H-pyrrol-3-yl}ethan-1-one] it was 5.9375%. In the case of `Cc1ccc(C2CC(c3cccs3)=NN2C(=O)CCl)cc1` (centres unmarked) [4-I22, 2-chloro-1-[5-(4-methylphenyl)-3-(thiophen-2-yl)-4,5-dihydro-1H-pyrazol-1-yl]ethan-1-one] it was 118.533%. For `O=C(CCl)N[C@H](CO)Cc1ccccc1` [6-G20, 2-chloro-N-[(2S)-1-hydroxy-3-phenylpropan-2-yl]acetamide] the value was 109.61%; for `NC(=O)Nc1ccc(C(=O)CCl)cc1` [10-J07, [4-(2-chloroacetyl)phenyl]urea], 55.625%. As for `O=C1C=CC(=O)N1c1ccccc1F` [10-D17, 1-(2-fluorophenyl)-2,5-dihydro-1H-pyrrole-2,5-dione], the “% of control remaining” value was 118.75%.

As for `CC(Cl)C(=O)C=C1N(C)c2ccccc2C1(C)C` (centres unmarked) [10-J22, 3-chloro-1-(1,3,3-trimethyl-2,3-dihydro-1H-indol-2-ylidene)butan-2-one], the “% of control remaining” value is listed as 134.063%.

Regarding `C=CCNC(=O)C(C#N)=Cc1sccc1C` [9-P07, 2-cyano-3-(3-methylthiophen-2-yl)-N-(prop-2-en-1-yl)prop-2-enamide], the “% of control remaining” value worked out at 115.955%.

Consider `O=C(CCl)c1ccc(Oc2ccccc2)cc1` [10-G20, 2-chloro-1-(4-phenoxyphenyl)ethan-1-one], for which the “% of control remaining” value turned out to be -0.625%. As for `Cc1ccccc1-n1c(C)cc(C(=O)CCl)c1C` [10-H20, 2-chloro-1-[2,5-dimethyl-1-(2-methylphenyl)-1H-pyrrol-3-yl]ethan-1-one], the “% of control remaining” value turned out to be 118.75%.

Regarding `CC1(C)C(=O)Nc2ccc(C(=O)CCl)cc21` [10-N21, 5-(2-chloroacetyl)-3,3-dimethyl-2,3-dihydro-1H-indol-2-one], the “% of control remaining” value is 40.3125%. In the case of `O=C(CCl)N(Cc1ccc(F)cc1)C1CCCCC1` [4-I13, 2-chloro-N-cyclohexyl-N-[(4-fluorophenyl)methyl]acetamide], the “% of control remaining” value was 87.6608%. For `CC(C)NC(=O)C(C#N)=Cc1cccc2ccccc12` [8-P06, 2-cyano-3-(naphthalen-1-yl)-N-(propan-2-yl)prop-2-enamide] the value was 127.801%. Turning to `CCc1ccc(C(=O)CCl)cc1` [10-F18, 2-chloro-1-(4-ethylphenyl)ethan-1-one], the “% of control remaining” value is listed as 102.188%. In the case of `O=C(CCl)N1N=C(c2cccs2)CC1c1cccc(O)c1` (centres unmarked) [6-L04, 2-chloro-1-[5-(3-hydroxyphenyl)-3-(thiophen-2-yl)-4,5-dihydro-1H-pyrazol-1-yl]ethan-1-one] it was 3.7561%; in that of `CNS(=O)(=O)c1cc(NC(=O)CCl)ccc1C` [6-M07, 2-chloro-N-[4-methyl-3-(methylsulfamoyl)phenyl]acetamide], 112.341%; in that of `C=CC(=O)N1CCC(C(=O)Nc2ccc(CC)cc2)CC1` [3-J12, N-(4-ethylphenyl)-1-(prop-2-enoyl)piperidine-4-carboxamide], 97.5185%. In the case of `CCC(NC(=O)CCl)c1c(C)noc1C` (stereo not drawn) [7-D03, 2-chloro-N-[1-(3,5-dimethyl-1,2-oxazol-4-yl)propyl]acetamide] it was 95.4474%.

Source of the values: paper PMC11995724, “Antibiotic target discovery by integrated phenotypic and activity-based profiling of electrophilic fragments” (Cell chemical biology, 2025).
